The source of these data is ChEMBL document CHEMBL4513216, “Probing the Open Global Health Chemical Diversity Library for Multistage-Active Starting Points for Next-Generation Antimalarials” (ACS Infect Dis, 2020).

Molecules are shown by their SMILES. Hit rate of the full screen: of about 65,000 compounds, about 2,100 (3.2%) showed an effect of 50% or more. The median lay at about -52%. Shown is part of a subset that was picked to be rich in strong results.

This test concerns Plasmodium falciparum. Put plainly: Screen against P. falciparum Asexual Blood Stage (ABS), at 5uM. Type of test: functional, Dd2. Conditions: tested at 5 uM.
On to `CN(C)Cc1ccc(C(=O)N2CCCC(COc3ccc(F)cc3)C2)o1` (centres undefined), for which the INHIBITION was found to be 17.1%.

As to `COC[C@@]12CCO[C@@H]1CCN(Cc1ccccc1OC)C2`, the INHIBITION is 29.7%.

Regarding `CCN(Cc1ccccc1)C(=O)CCN1C[C@@H](C(=O)O)[C@H](C2CC2)C1`, the INHIBITION was -49.1%.

In the case of `CCC(c1ccc(F)cc1F)N1CCN(CCO)CC1` (centres undefined), the INHIBITION is 34.1%.

Take `CN1CCC2(CC1)CN(C(=O)c1cccnc1)c1ccc(Cl)cc12`: the INHIBITION came to 57.5%.

For the compound `COCCN1CCN(C(=O)NC2CC2)Cc2ccc(C)nc21`, the INHIBITION is -51.3%.

`COc1c(CNCc2ccccc2Cn2cncn2)c(C)nn1C`: the INHIBITION is reported as 3.03%.

Turning to `Cc1cnn(CC2CCCCN2C(=O)Cc2cn3ccsc3n2)c1` (centres undefined), the INHIBITION is given as -120%.

As to `CCN1CCN(C)C(=O)C12CCN(Cc1ccsc1)CC2`, the INHIBITION stood at -35.5%.

For the compound `O=C(C(CNCc1cccc(O)c1)c1ccccc1)N1CCOCC1` (centres undefined), the INHIBITION is on record as -52.6%.

`Cc1cccc(N2CCC3(CCN(Cc4ccccn4)CC3)CC2)n1`: the INHIBITION came out at 63.8%.

In the case of `Cc1ccc(CN2C[C@@H]3COC[C@]3(COc3ccc(C#N)cn3)C2)o1`, the INHIBITION stood at -45.3%.

For the compound `CCN(Cc1cnn(C)c1)C[C@H]1CC[C@@H](Cc2ccc(OC)nc2)O1`, the INHIBITION was 4.73%.

With `O=C(c1cc(-c2ccn(CC3CC3)n2)n2ccccc12)N1CCOCC1`, the INHIBITION is given as 69.5%.

Turning to `Cc1cnn(CC2CCN(CC(O)CN3CCC(C)CC3)CC2)c1` (centres undefined), the INHIBITION was determined as 63.8%.

Turning to `CN(C)C(=O)CCNC(=O)Nc1sc2ccccc2c1Cl`, the INHIBITION is on record as -22.3%.

For `CN1CCCN(c2nc(C3CC3)ns2)CC1`, the INHIBITION is -0.753%.

Take `COCCN1CCN(CCCS(=O)(=O)c2ccccc2)CC1C` (centres undefined): the INHIBITION is -121%.

Consider `Cc1nc(NCc2ccccn2)c2c(n1)c(C)nn2C`, for which the INHIBITION is listed as -26.7%.

Regarding `COc1cccc([C@H]2CN(CCCS(=O)(=O)N(C)C)C[C@@H]2N)c1`, the INHIBITION is recorded as -56.8%.

For `CNC(=O)C1=NOC2(CCN(Cc3nccs3)C2)C1` (centres undefined), the INHIBITION was -90.7%.

For `CN(C)C(=O)COCc1cncc2c1CCN(Cc1ccccn1)C2`, the INHIBITION was 25.8%.

Consider `Cn1nc(C2CCCNC2)c2c(C(=O)NC3CC3)cc(C3CC3)nc21` (centres undefined), for which the INHIBITION is recorded as -98.6%.

Turning to `O=C(Cc1ccc2c(c1)OCC2)Nc1nc[nH]n1`, the INHIBITION was -116%.

Regarding `COCC(=O)N1CCC2(CC1)CN(c1ccsc1)C(=O)CO2`, the INHIBITION is given as -11.6%.

Consider `COc1cc(F)ccc1-c1cc(N)ccn1`, for which the INHIBITION was 52.7%.

Consider `Cc1ncc(-c2ccnc(N3CCC[C@@H]3CO)n2)c(-c2cccnc2)n1`, for which the INHIBITION is recorded as -23.8%.

Turning to `CC(C)NC(=O)C1(Cc2ccccc2-c2cncnc2)CCCNC1` (centres undefined), the INHIBITION is listed as -14.3%.

For `Cc1nc(CN2CCCCC2Cn2cncn2)nc2ccccc12` (centres undefined), the INHIBITION was -50.6%.
